Assay results from PubChem BioAssay (NCI).
Compounds without any hit were thinned out: in the full panel of roughly 83,000, 20% have a hit.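 Testing used 96-well plates and a 48-hour single-concentration exposure. Example: -40 means 40% of the starting cells died.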 Calls of active or inactive are those of the source. How the source made its calls: active means growth percent below 10; inactive means the rest.

Legend:
Assay in all cases: NCI-60 one-dose screen, 48 h (100 = growth as untreated, 0 = no growth, -100 = all killed)
Conditions in all cases: 10 µM unless noted
NCI-H23 lung = system: NCI-H23 lung
NCI-H226 lung = system: NCI-H226 lung
NCI-H322M lung = system: NCI-H322M lung
NCI-H460 lung = system: NCI-H460 lung
HOP-92 NSCLC = system: HOP-92 NSCLC
NCI-H522 lung = system: NCI-H522 lung
A549/ATCC NSCLC = system: A549/ATCC NSCLC
786-0 renal = system: 786-0 renal
COLO 205 colon = system: COLO 205 colon
HOP-62 NSCLC = system: HOP-62 NSCLC

Row | SMILES | growth (NCI-H23 lung) | growth (NCI-H226 lung) | growth (NCI-H322M lung) | growth (NCI-H460 lung) | growth (HOP-92 NSCLC) | growth (NCI-H522 lung) | growth (A549/ATCC NSCLC) | growth (786-0 renal) | growth (COLO 205 colon) | growth (HOP-62 NSCLC)
1 | Cn1cc(-c2ccc3ncc(-c4ccc(CC(=O)Nc5cc(C(C)(C)C)nn5C)cc4)cc3c2)cn1 | 7.05% [30 µM] (active) | 11.5% [30 µM] (inactive) | 15% [30 µM] (inactive) | 8.3% [30 µM] (active) | 31.6% [30 µM] (inactive) | -2.49% [30 µM] (active) | 17.8% [30 µM] (inactive) | 39.6% [30 µM] (inactive) | 5.26% [30 µM] (active) | 
2 | CNC(=O)c1cc(Oc2ccc3nc(Nc4cc(Cl)cc(Cl)c4)ccc3c2)ccn1 | 70.6% (inactive) | 81.9% (inactive) | 82.9% (inactive) | 66.9% (inactive) | 67.6% (inactive) | 29.6% (inactive) | 49.3% (inactive) | 82.6% (inactive) |  | 
3 | COc1ccc(C(=O)/C=C/C23c4ccccc4C(c4ccccc42)C2C(=O)NC(=O)C23)cc1 (centres undefined) | 88.1% (inactive) | 99.7% (inactive) | 92.4% (inactive) | 96.2% (inactive) | 103% (inactive) | 87% (inactive) | 90.7% (inactive) | 103% (inactive) |  | 
4 | O=C1CCC(N2C(=O)c3cccc(NCCCC4CCN(CCNC(=O)c5cc6c(o5)C(=O)c5ccccc5C6=O)CC4)c3C2=O)C(=O)N1 (centres undefined) | -59.6% (active) | -69.2% (active) | -98.8% (active) | -71.1% (active) | 49% (inactive) | -51.7% (active) | -41.9% (active) | -26.2% (active) |  | 
5 | CCN(CC)CCOC(=O)N1c2ccccc2Sc2ccccc21 | 104% (inactive) | 95.2% (inactive) | 89.7% (inactive) | 103% (inactive) | 73.1% (inactive) | 68.7% (inactive) | 88.9% (inactive) | 91.4% (inactive) |  | 
6 | C#CC[C@H](N)C(=O)O | 103% [20 µM] (inactive) | 106% [20 µM] (inactive) | 97.8% [20 µM] (inactive) | 104% [20 µM] (inactive) | 87.3% [20 µM] (inactive) | 89.2% [20 µM] (inactive) | 99% [20 µM] (inactive) | 98.1% [20 µM] (inactive) |  | 
7 | Cc1ccc(S(=O)(=O)N(CC[C@@H]2C[C@H]2c2cc3ccccc3o2)C(=O)NC2CCCCC2)cc1 | 78.2% (inactive) | 87.3% (inactive) | 108% (inactive) | 104% (inactive) | 110% (inactive) | 86% (inactive) | 101% (inactive) | 95.4% (inactive) |  | 
8 | NC(N)=N/N=C/CO | 103% (inactive) | 99% (inactive) | 99.7% (inactive) | 104% (inactive) | 108% (inactive) | 106% (inactive) | 97.9% (inactive) | 99.9% (inactive) |  | 
9 | CC(C)c1ccc(NC(=O)Cc2ccc(Nc3ncnc4cc(-c5cnn(CCN(C)C)c5)ccc34)cc2)cc1 | -61.7% [30 µM] (active) | 50.6% [30 µM] (inactive) | -99.7% [30 µM] (active) | -90.5% [30 µM] (active) | -45.3% [30 µM] (active) | -45.3% [30 µM] (active) | -35.7% [30 µM] (active) | -59.1% [30 µM] (active) | -46.7% [30 µM] (active) | 
10 | Oc1ccccc1-c1nc2ccccn2c1NCCN1CCOCC1 | 100% (inactive) | 101% (inactive) | 91.7% (inactive) | 99.2% (inactive) | 85.2% (inactive) | 84% (inactive) | 91.9% (inactive) | 92.4% (inactive) |  | 
11 | COc1ccc(-c2cc(-c3cc(OC)ccc3OC)[nH]c(=O)c2C#N)cc1 | 64.3% (inactive) | 69.5% (inactive) | 91.7% (inactive) | 32.4% (inactive) | 55.3% (inactive) | 16.7% (inactive) | 46.3% (inactive) | 63.5% (inactive) |  | 
12 | O=c1ccn(C2OC(F)(CO)C(O)C2F)c(=O)[nH]1 (centres undefined) | 100% (inactive) | 102% (inactive) | 113% (inactive) | 107% (inactive) | 98.1% (inactive) | 75% (inactive) | 104% (inactive) | 96% (inactive) |  | 
13 | CCOC(=O)c1c(C)[nH]c(C(=O)CCC(=O)OC)c1C | 98.3% (inactive) | 95.8% (inactive) | 98.5% (inactive) | 110% (inactive) | 84.6% (inactive) | 72.5% (inactive) | 93.3% (inactive) | 92.9% (inactive) |  | 
14 | N#Cc1c(NC(=O)c2ccc(Br)cc2)sc2c1CCCC2 | 65% (inactive) | 44.2% (inactive) | 52.1% (inactive) | 14.3% (inactive) | 81.5% (inactive) | 22.6% (inactive) | 53.6% (inactive) | 46.1% (inactive) |  | 
15 | N=C(N)c1ccc(-c2ccc(-c3ccc(Cl)cc3Cl)o2)cc1 | 3.61% (active) | 93.7% (inactive) | -53.9% (active) | -65.7% (active) | 45.3% (inactive) | 1.99% (active) | -46.5% (active) | -86% (active) |  | 
16 | CC(=O)NCC(=O)Nc1ccc(-c2nnc3ccccn23)nc1.CC(=O)NCC(=O)Nc1ccc(-c2nnc3ccccn23)nc1.[Pt+2] | 99.4% (inactive) | 110% (inactive) | 112% (inactive) | 99.6% (inactive) | 119% (inactive) | 83.6% (inactive) | 85% (inactive) | 107% (inactive) | 111% (inactive) | 
17 | CN(CCCCCCCCNc1ccnc2ccccc12)Cc1ccc(-c2ccc(-c3ccc(C#N)cc3)s2)cc1 | 21.1% (inactive) | -66.9% (active) | -66% (active) | -76.3% (active) | 44.8% (inactive) | -62.9% (active) | -60.7% (active) | -89.8% (active) |  | 

Row | SMILES | growth (NCI-H23 lung) | growth (NCI-H226 lung) | growth (NCI-H322M lung) | growth (NCI-H460 lung) | growth (HOP-92 NSCLC) | growth (NCI-H522 lung) | growth (A549/ATCC NSCLC) | growth (786-0 renal) | growth (COLO 205 colon) | growth (HOP-62 NSCLC)
18 | Nc1c(C(=O)c2ccccc2)nnc2ncnn12 | 95.6% (inactive) | 94.5% (inactive) | 98.2% (inactive) | 106% (inactive) | 95.2% (inactive) | 88.5% (inactive) | 95.2% (inactive) | 97.2% (inactive) | 103% (inactive) | 
19 | COc1ccc(C2CC(c3cnccn3)=NN2)cc1OC (centres undefined) | 101% (inactive) | 98.8% (inactive) | 90.9% (inactive) | 108% (inactive) | 68.3% (inactive) | 67% (inactive) | 90.4% (inactive) | 92% (inactive) |  | 
20 | CCN(CC)CCOC(=O)Nc1ccccc1Cl | 105% (inactive) | 88.1% (inactive) | 92.7% (inactive) | 104% (inactive) | 82% (inactive) | 68.9% (inactive) | 98.7% (inactive) | 92.1% (inactive) |  | 
21 | COc1ccc(-n2sc(=O)n(Cc3ccc(COC(=O)C(C)c4ccc(CC(C)C)cc4)cc3)c2=O)cc1 (centres undefined) | 78.1% (inactive) | 68.2% (inactive) | 94.9% (inactive) | 76.4% (inactive) | 19.2% (inactive) | -32.9% (active) | 80.8% (inactive) | 57.3% (inactive) | -10.9% (active) | 
22 | CCOC(=O)c1cnn2c(-c3ccc(Cl)cc3)nc(NCc3ccccc3)nc12 | 58.4% (inactive) | 89.3% (inactive) | 99.2% (inactive) | 78.1% (inactive) | 64.2% (inactive) | 81.5% (inactive) | 84.9% (inactive) | 6.24% (active) |  | 
23 | Oc1[nH]c2ccccc2c1/C=c1/cc2c(c(-c3ccc(F)cc3)n1)=Nc1ccccc1-2 | -5.74% (active) | 19.4% (inactive) | 58.7% (inactive) | -23.6% (active) | -17.9% (active) | -58% (active) | -33.7% (active) | -76.8% (active) |  | 
24 | C=C1c2c(C)nn(-c3ccc(N)cc3)c2N(C)C23CC1C1(C)c4c(C)nn(-c5ccc(N)cc5)c4N(C)C(C)(CC12)C3 (centres undefined) | 93.6% (inactive) | 71.2% (inactive) | 92.1% (inactive) | 57.2% (inactive) | 90.2% (inactive) | 62.3% (inactive) | 50.1% (inactive) | 81.1% (inactive) |  | 
25 | O=C(/C=C/C12c3ccccc3C(c3ccccc31)C1C(=O)N(c3ccccc3)C(=O)C12)c1ccc(Cl)cc1 (centres undefined) |  | -10% (active) | 35.3% (inactive) | -17.5% (active) | 39.1% (inactive) | 10.1% (inactive) | 25.1% (inactive) | 8.93% (active) |  | 23.5% (inactive)
26 | c1ccc2c(c1)ncn2-c1nc2ccccc2n2c1nc1ccccc12 |  | 78.4% (inactive) | 62.9% (inactive) | 52.1% (inactive) | 88.5% (inactive) | 81.6% (inactive) | 81.7% (inactive) | 98.3% (inactive) |  | 50.1% (inactive)
27 | N#Cc1c(N)nc2c(nnn2-c2cccc(Br)c2)c1N |  | 95.7% (inactive) | 97.6% (inactive) | 97.1% (inactive) | 82.2% (inactive) | 86% (inactive) | 92.6% (inactive) | 105% (inactive) | 105% (inactive) | 94.8% (inactive)
28 | CCOC(=O)c1sc2ccc(NCc3nc[nH]c3C)cc2c1NC(=O)c1cc(OC)c(OC)c(OC)c1 |  | 84.3% (inactive) | 91% (inactive) | 92.6% (inactive) | 75.1% (inactive) | 84.8% (inactive) | 101% (inactive) | 84.8% (inactive) |  | 93.9% (inactive)
29 | CCCCN1CCN(c2ccc3nc(-c4ccc5nc(-c6ccc(OCC)c(OCC)c6)[nH]c5c4)[nH]c3c2)CC1 |  | 16.2% (inactive) | 14.1% (inactive) | -84.3% (active) | 81.3% (inactive) | -32.2% (active) | 37.7% (inactive) | -87.4% (active) |  | -69.7% (active)
30 | Nc1ccc(-c2cc3c(Nc4ccc(OCc5cccc(F)c5)c(Cl)c4)ncnc3s2)cc1 |  | 53.5% (inactive) | 26.6% (inactive) | 36.5% (inactive) | 45.8% (inactive) | 13.1% (inactive) | 21.2% (inactive) | 37.2% (inactive) |  | 62.3% (inactive)
31 | OC(CBr)c1ccnc2ccccc12 (centres undefined) |  | 92.3% (inactive) | 102% (inactive) | 105% (inactive) | 89.3% (inactive) | 71.8% (inactive) | 96.3% (inactive) | 99.1% (inactive) |  | 99.1% (inactive)
32 | Cc1c(C(N)=O)sc2nc(C)n(/N=c3\scc(-c4ccccc4)n3Cc3ccccc3)c(=O)c12 |  | 30.9% (inactive) | 35.4% (inactive) | 7.46% (active) | -19.1% (active) | 24.9% (inactive) | 0% (active) | 50.7% (inactive) |  | 24.2% (inactive)
33 | COc1ccc(C(=O)/C=C/c2cc3c(c(OC)c2)OCC(=O)N3)cc1 |  | 87.6% (inactive) | 87.8% (inactive) | 9.81% (active) | 39.5% (inactive) | 46.4% (inactive) | 78% (inactive) | 14.5% (inactive) | 77% (inactive) | 87.4% (inactive)
34 | O=C(Nc1ccccc1Cl)OCCN1CCOCC1 |  | 99% (inactive) | 98.7% (inactive) | 109% (inactive) | 85.6% (inactive) | 64.5% (inactive) | 98.5% (inactive) | 88.7% (inactive) |  | 106% (inactive)
